Source: PubChem BioAssay (National Center for Advancing Translational Sciences (NCATS))
This is a sample that favours compounds with a hit; in the whole collection about 12% have one here.
BAZ2B inh: BAZ2B (human) inhibition. Q9UIF8. AlphaScreen BAZ2B-H3K14Ac peptide displacement. Potency, µM (series often up to 114 µM), without a hit: at the top dose activity change, negative = inhibition, hits mostly inhibitors. hit rate 4.4% among 360,000. AID 504333; further: on the % scale 0 is the no-effect control and ±100 the full control effect; nearly all actives have a fitted effect of over 60% in size
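BAZ2B 50 nM plus b-H3(5-23)K14Ac 50 nM, PBS pH 7.4/0.01% Tween-20, 30 min RT; compound added (max 110 uM), 30 min RT; streptavidin donor/Ni-chelate acceptor beads 10 ug/mL final, 20 min dark; AlphaScreen read.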
G9a inh: G9a (human) methyltransferase inhibition. Potency, µM (top dose mostly 102 µM), without a hit: top-dose activity, negative = inhibition, most hits filed as inhibitors. AID 504332. Q96KQ7. G9a H3K9 monomethylation, AlphaScreen, 2 h. hit rate 8.8% among 350,000; further: on the % scale 0 is the no-effect control and ±100 the full control effect; nearly all actives have a fitted effect of over 75% in size
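Signal arises when biotinylated H3K9 peptide, once monomethylated, bridges streptavidin donor and antibody-captured acceptor beads. Enzyme at 20 nM was preincubated 15 min with test compounds; peptide 500 nM and SAM 20 uM then reacted for 2 h.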
JMJD2A Tudor: blocks the human JMJD2A Tudor domain; O75164; AlphaScreen JMJD2A-Tudor / H3K4me3 peptide binding; Potency, µM (titrated, usually from 114 µM), without a hit: at the highest dose activity change, negative = inhibition, hits mostly inhibitors; hit rate 4.4% among 390,000; further: on the % scale 0 is the no-effect control and ±100 the full control effect; nearly all actives have a fitted effect of over 50% in size
Target sequence (O75164 whole entry, looked up, the tested form may be a part): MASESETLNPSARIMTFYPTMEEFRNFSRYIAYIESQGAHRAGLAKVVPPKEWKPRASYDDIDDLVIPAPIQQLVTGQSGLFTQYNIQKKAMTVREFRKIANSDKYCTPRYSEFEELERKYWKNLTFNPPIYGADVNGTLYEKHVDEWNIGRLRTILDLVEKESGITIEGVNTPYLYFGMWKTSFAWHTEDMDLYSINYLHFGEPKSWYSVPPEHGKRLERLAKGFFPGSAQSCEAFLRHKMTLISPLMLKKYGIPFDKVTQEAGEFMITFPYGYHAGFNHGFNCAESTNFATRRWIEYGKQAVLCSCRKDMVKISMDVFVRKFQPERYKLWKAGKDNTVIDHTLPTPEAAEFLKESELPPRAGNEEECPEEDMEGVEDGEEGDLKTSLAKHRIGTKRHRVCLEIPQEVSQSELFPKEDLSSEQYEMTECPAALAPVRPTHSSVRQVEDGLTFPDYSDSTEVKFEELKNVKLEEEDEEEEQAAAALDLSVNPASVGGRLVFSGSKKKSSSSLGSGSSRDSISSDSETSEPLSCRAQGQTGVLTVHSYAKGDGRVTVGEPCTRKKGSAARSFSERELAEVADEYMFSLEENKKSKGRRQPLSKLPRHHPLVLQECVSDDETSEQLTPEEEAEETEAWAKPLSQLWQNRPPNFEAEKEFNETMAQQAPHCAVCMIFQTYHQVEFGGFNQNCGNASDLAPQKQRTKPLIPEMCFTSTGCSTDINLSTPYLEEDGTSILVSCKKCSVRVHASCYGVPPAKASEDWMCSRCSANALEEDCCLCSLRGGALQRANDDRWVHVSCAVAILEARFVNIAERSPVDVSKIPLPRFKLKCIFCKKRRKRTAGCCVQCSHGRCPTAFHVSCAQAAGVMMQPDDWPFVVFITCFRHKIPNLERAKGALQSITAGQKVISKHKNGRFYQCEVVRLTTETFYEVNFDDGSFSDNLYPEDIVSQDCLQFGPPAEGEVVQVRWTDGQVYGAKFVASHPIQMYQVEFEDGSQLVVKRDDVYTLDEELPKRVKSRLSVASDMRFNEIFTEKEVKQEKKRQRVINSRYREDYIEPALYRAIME
HP1b binding inh: HP1-beta chromodomain-methylated histone interaction inhibition. AID 540317. hit rate 0.56% among 390,000. P83916. Potency, µM (top dose mostly 114 µM), inactives show at the highest dose activity change, negative = inhibition, actives largely listed as inhibitors. AlphaScreen HP1-beta / biotin-H3K9me3 peptide binding; further: nearly all actives have a fitted effect of over 70% in size
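Compound inhibition of the preformed complex between 50 nM HP1-beta and 50 nM biotinylated H3K9me3 peptide was read by AlphaScreen. Buffer was PBS pH 7.4 with 0.01% Tween-20. Incubations ran 30 min at room temperature, with 10 ug/mL donor/acceptor beads.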
PLK1 PBD inh: blocks phosphopeptide binding to human PLK1 polo-box domain. AID 720504. Potency, µM, for the others: max response, negative = inhibition, usual class: inhibitors. hit rate 2.8% among 360,000. Plk1 PBD binding of FITC phosphopeptide, fluorescence polarization. P53350; further: series mostly up to about 57 µM; on the % scale 0 is the no-effect control and ±100 the full control effect; nearly all actives have a fitted effect of over 65% in size
Sfp inh: Sfp phosphopantetheinyl transferase inhibition; Q9F4F7; Biochemical Sfp PPTase activity, qHTS; Potency, µM, for the others: largest response in the series, negative = inhibition, actives largely listed as inhibitors; hit rate 3.5% among 310,000;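 further: the enzyme is Sfp with the accession as filed and its product quenches rhodamine fluorescence; 0% = enzyme reaction without inhibitor and -100% = no enzyme wells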
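Compounds were incubated with enzyme (final 15 nM) for 15 min at room temperature before substrate addition started the reaction. Fluorescence at 525 nm excitation, 598 nm emission was recorded immediately and after 30 minutes.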
The depositor's hits bear a star; ? = inconclusive; · = no result shown; [ ] = remark or other dose. The call rests on the fitted dose curve; in most records, active means well fitted curve in the direction sought with a large enough effect; inconclusive means small, poorly fitted or top-dose-only effect, or another doubt; inactive means no such curve, though single readings can be large; an effect the other way counts as inactive or inconclusive. Potency means the concentration at half of the fitted maximal effect.

SMILES	BAZ2B inh	G9a inh	JMJD2A Tudor	HP1b binding inh	PLK1 PBD inh	Sfp inh
O=C(O)c1cc(=O)c2cc(Cl)ccc2[nH]1	·	·	·	·	·	-6%
Cc1ccc(Nc2ccc(N3CCN(C(=O)c4ccc([N+](=O)[O-])cc4Cl)CC3)nn2)cc1	?	-34%[59 µM]	?	2%	·	·
CSc1nsc2nc(=O)c(/C=C3\C(C)=Nc4ccccc43)c(N)n12	?	18µM*	-32%	19%	-18%	9%
COC(=O)c1c(NC(=S)Nc2ccc(CC(=O)O)cc2)sc(C)c1C	-3%	8.9µM*	-10%[57.1 µM]	-2%	?	-36%
Cc1cc(=O)[nH]c(N/N=C/c2ccc(N(C)C)cc2)n1	-19%	-1%	25µM*	-8%	-24%	?
COC(=O)c1c(NC(=O)c2cccc([N+](=O)[O-])c2)sc(C(N)=O)c1C	-14%	·	-19%	-16%	?	45µM*
COc1ccc(C2CC(=O)C3=C(C2)NC(C)=C(C#N)C3c2ccc(N(C)C)cc2)cc1 (stereo not given)	?	13µM*	?	?	-3%	2%
C/C(=N\NC(=S)NC(C)C)c1ccc2c(c1)OCCO2	?	?	?	50µM*	-27%	-7%
CC(=O)Nc1ccc(S(=O)(=O)NNc2ccc([N+](=O)[O-])cc2)cc1	50µM*	1.3µM*	6.3µM*	?	?	22µM*
C=CCn1c(SCC(=O)Nc2c(C)n(C)n(-c3ccccc3)c2=O)nc2scc(-c3ccccc3)c2c1=O	-8%	-49%[59 µM]	-13%[57.1 µM]	41%	-11%	16%
Cc1ccc(CN2CCNC(=O)C2CC(=O)NC2CCCCCC2)cc1 (stereo not given)	-23%	56µM*	-23%	57%	-14%	8%
CCCCC(=O)Nc1ccc(C(=O)NNC(=O)c2cccs2)cc1	6%	24%[59 µM]	-8%	9%	-11%	35%
CCNC(=O)c1ccc(CSc2ccc(Cl)cc2)cc1	8%	6%[59 µM]	?	1%	27µM*	18%
CC(C)n1cc(C(=O)N2CCCC(N3CCN(c4cccc(Cl)c4)CC3)C2)cn1 (stereo not given)	-13%	?	-9%	14%	1%	7%
Cc1ccc(C(=O)CSc2nnc(-c3cccnc3)n2N)cc1	-6%	32µM*	50µM*	13%	-18%	1%
COc1ccc(CNC(=O)c2ccc(CS(=O)(=O)c3ccc(Br)cc3)o2)cc1	-10%	7%	-3%	40%	-9%	3%
OC(COc1ccc(Br)cc1)CN1CCC(Cc2ccccc2)CC1 (stereo not given)	-24%	79µM*	-8%	37%	-1%	6%
COc1ccc(Br)cc1C(=O)Nc1ccc(N2CCCC2)cc1	22µM*	·	?	?	-5%	-5%
CC(C)c1nc(-c2ccccc2)c(-c2ccccc2)[nH]1	1%	21%	-5%	6%	-14%	?
O=C(N/N=C/c1ccc([N+](=O)[O-])o1)C(O)c1ccccc1 (stereo not given)	0%	-4%	-7%	51%	3%	6%
COc1cc(C(=O)OC2CSCC2NC(=O)c2ccccc2)cc(OC)c1OC (stereo not given)	-27%	-36%	-20%	15%	-1%	9%
CCCCCCN1C=C/C(=C\C=C(C#N)C#N)c2ccccc21	3.2µM*	7.1µM*	2.8µM*	?	2%	5%
CCCCC(CC)CCC(CC(C)C)OS(=O)(=O)O (stereo not given)	·	-3%[12.7 µM]	·	·	·	13%
Cc1cn([C@H]2C[C@H](O)[C@@H](CNCc3ccccc3OCCCN3CCOCC3)O2)c(=O)[nH]c1=O	·	·	·	·	3%	·
COc1ccc(C2c3[nH]c4ccccc4c3CCN2Cc2ccoc2)c(F)c1 (stereo not given)	?	45µM*	?	-12%	2%	5%
SMILES	BAZ2B inh	G9a inh	JMJD2A Tudor	HP1b binding inh	PLK1 PBD inh	Sfp inh
c1ccc(Nc2nc(-c3ccccn3)cs2)cc1	40µM*	-38%[59 µM]	?	11%	-12%	?
C=CCC1C=C(Cc2ccccc2)CC(CC=C)N1 (stereo not given)	-10%	-49%	-18%	25%	-13%	1%
COc1ccc(-c2cn3cc(C)ccc3n2)cc1Br	-10%	20%	-3%	0%	-15%	-18%
O=C(Nc1ccc(F)cc1)c1ccc(-n2cncn2)c([N+](=O)[O-])c1	-33%	?	-19%	18%	-2%	22%
Cc1c(OCC(=O)N[C@@H](Cc2ccccc2)C(=O)O)ccc2c1oc(=O)c1ccccc12	8%	·	-16%	17%	-5%	-1%
Cc1ccc(C)c(NC(=O)c2cc(=O)c3cc(C)cc(C)c3o2)c1	-3%	5%[59 µM]	-7%	43%	·	·
Cc1nonc1CN(C)C(=O)CC1C(=O)NCCN1Cc1cccc(C(F)(F)F)c1 (stereo not given)	-8%	50µM*	-16%	44%	-14%	-25%
COc1cc(C(C)=O)ccc1OCCN1CCC(Cc2ccccc2)CC1	32µM*	?	1.6µM*	45µM*	-9%	-25%
CC(C)C[C@@H](CNCC(=O)[C@H](Cc1ccccc1)NC(=O)c1[nH]cnc1C(=O)N[C@@H](C)CN)NC(=O)c1nc[nH]c1C(=O)N[C@@H](C)C(=O)O	·	·	79µM*	55%	-22%	·
S=C(c1ccc(N2CCOCC2)cc1)N1CCCCC1	7%	-5%[59 µM]	-6%	9%	-15%	22%
CC(=O)NCC1CCN(C(=O)C2CCC(=O)N(CCc3cccc(F)c3)C2)CC1 (stereo not given)	6%	80%	1%	39%	1%	10%
COc1ccc(-n2c(Cc3cccn3C)nnc2SCC(=O)Nc2nccs2)cc1	?	?	-35%	6%	0%	-15%
CC(C)C[C@@H](CC(=O)N[C@H](CC(=O)N[C@@H]1CCNC[C@H]1C(=O)N[C@H](CC(=O)N[C@@H](CCC(=O)O)CC(=O)O)Cc1ccccc1)C(C)C)NC(=O)[C@@H]1CCCC[C@H]1N	·	·	·	·	·	-13%
CC(=O)N1CCc2c(sc3c2c(=O)n(CCc2ccccc2)c(=O)n3Cc2ccccc2C)C1	-35%	?	?	-7%	·	·
CC1=CC(C)[C@@H]2COC(c3ccc(O)cc3)[C@H]1C2C (stereo not given in full)	-13%	8%[2.33 µM]	-25%	10%	-11%	7%
CC(=O)Nc1ccc(/C(C)=N/NC(=O)c2ccc(F)cc2)cc1	3%	8%	89µM*	-7%	?	4%
COc1ccc(CCNc2ccc(C(CC(N)=O)NC(=O)c3cc(C)cc(C)c3)cc2[N+](=O)[O-])cc1 (stereo not given)	?	·	?	-10%	?	-5%
